Measured values: PubChem BioAssay (NCATS)
Inconclusive results are not listed. Unmarked numbers belong to inactive results. The call rests on the fitted dose curve; in most records, active means well fitted inhibition curve with a large enough effect; inconclusive means small, poorly fitted or top-dose-only effect; inactive means flat fitted curve, though single readings scatter.

assay: qHTS to identify inhibitors of the type 1 interferon - major histocompatibility complex class I in skeletal muscle: primary screen against the NCATS Pharmaceutical Collection (AID 1347407); conditions: human skeletal muscle cells, IFN-b-induced MHC-I HiBiT luminescence, 24 h; series mostly up to 45.9 µM; activity change, negative = inhibition: at the top concentration;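 further: luminescence of HiBiT knocked into endogenous HLA-B as interferon-induced MHC class I level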
How it was run: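 Cells were seeded with 4 ng/ml IFN-beta, incubated 1 h, then dosed with compounds over eight 1:5 steps up to 46 uM final. After 24 h at 37 C, HiBiT lytic reagent was added and luminescence read after 10 min lysis in the dark.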
On the % scale 0 is the no-effect control and ±100 the full control effect.

Compound | activity change, negative = inhibition [%]
CC[N+](CC)(CCNC(=O)C(=O)NCC[N+](CC)(CC)Cc1ccccc1Cl)Cc1ccccc1Cl | -14.2
Cc1c(C(C)C)c(=O)n(-c2ccccc2)n1C | -1.58
CN1C(CCl)Nc2cc(Cl)c(S(N)(=O)=O)cc2S1(=O)=O (stereo not drawn) | 3.58
NCCc1ccn[nH]1 | 16.8
O=C(OCC(O)CO)c1ccccc1Nc1ccnc2cc(Cl)ccc12 (stereo not drawn) | -29.9
CCCC(=O)Nc1ccc(OCC(O)CNC(C)C)c(C(C)=O)c1 (stereo not drawn) | 8.08
c1ccc(CNCCNCc2ccccc2)cc1 | -2.82
CC(=O)c1ccc2c(c1)N(CCCN1CCC(CCO)CC1)c1ccccc1S2 | -12.3
CCN(CC)CCOC(=O)C(c1ccccc1)C1CCCCC1 (stereo not drawn) | -15
Cc1ccc(C(=O)C(C)CN2CCCCC2)cc1 (stereo not drawn) | 0.448
O=C(Nc1ccc(Cl)c(Cl)c1)C1CC1 | -22.1
CCCCS(=O)(=O)N[C@@H](Cc1ccc(OCCCCC2CCNCC2)cc1)C(=O)O | 5.43
O=C1OC(c2ccc(O)cc2)(c2ccc(O)cc2)c2ccccc21 | -11.5
COc1cc(C(=S)N2CCOCC2)cc(OC)c1OC | -1.85
COc1cc2c(cc1OC)C(=O)C(CC1CCN(Cc3ccccc3)CC1)C2 (stereo not drawn) | -2.16
CN(C)/N=N/c1nc[nH]c1C(N)=O | -8.93
C/C=C(/C(=C/C)c1ccc(O)cc1)c1ccc(O)cc1 | -16.9

Compound | activity change, negative = inhibition [%]
Cc1c(F)c(N2CCNC(C)C2)cc2c1c(=O)c(C(=O)O)cn2C1CC1 (stereo not drawn) | 1.07
CNCC[C@@H](Oc1ccccc1C)c1ccccc1 | -4.91
Cc1ccc(Nc2c(F)cccc2Cl)c(CC(=O)O)c1 | -2.2
O=C(O)CNC(=O)c1ccccc1 | 3.48
CC(Cc1cccc(C(F)(F)F)c1)NCCOC(=O)c1ccccc1 (stereo not drawn) | 4.63
Cc1ccccc1C(=O)Nc1ccc(C(=O)N2CCCC(N(C)C)c3ccccc32)cc1 (stereo not drawn) | 2.48
CC1=C(C(=O)O)N2C(=O)[C@@H](NC(=O)[C@H](N)c3ccc(O)cc3)[C@H]2SC1 | 2.8
CC(C)(C)CC(C)(C)c1ccc(O)c(Cc2ccc(Cl)cc2Cl)c1 | -23.7
Cc1ccc(O)c2ncccc12 | -12.5
C=C1C(=C/C=C2\CCC[C@]3(C)[C@@H]([C@H](C)/C=C/[C@@H](O)C4CC4)CC[C@@H]23)C[C@@H](O)C[C@@H]1O | -18.3
Cc1cc(=O)n(-c2ccccc2)n1C | -0.954
CCOc1ccc(NC(=O)CC(C)O)cc1 (stereo not drawn) | -4.39
NC(=O)C(=O)N/N=C/c1ccc([N+](=O)[O-])o1 | 3.32
COc1cccc(OC)c1C(=O)N[C@@H]1C(=O)N2[C@@H]1SC(C)(C)[C@@H]2C(=O)O | 1.84
Cc1ncc(CSSCc2cnc(C)c(O)c2CO)c(CO)c1O | 3.32
CC(=O)N/N=C/c1ccc([N+](=O)[O-])o1 | -9.64
